Assay [1] is described as follows: qHTS assay to identify small molecule agonists of the vitamin D receptor (VDR) signaling pathway - cell viability counter screen (AID 743224). Note: series mostly up to about 63 µM; nearly all actives have a fitted effect of over 50% in size. A digest of the protocol: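 Here cell health was gauged by luminescent ATP detection (CellTiter-Glo, 30 min RT) in VDR-bla cells that had been incubated with test compounds for 16 h at 37C and 5% CO2.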
On the technique in general: qHTS replaces the single test concentration by a dilution series.

Assay [2] can be described thus: qHTS assay to identify small molecule antagonists of the vitamin D receptor (VDR) signaling pathway - cell viability counter screen (AID 743225). Note: nearly all actives have a fitted effect of over 50% in size. An outline of the steps: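 Compounds were pinned onto VDR-bla HEK 293T cells together with 1-alpha,25-dihydroxyvitamin D3 at 3 nM final. After 16 h at 37C and 5% CO2 plus the reporter readout, cell viability was measured by CellTiter-Glo luminescence (30 min, room temperature).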

Assay [3] in a line: qHTS assay to identify small molecule agonists of the NFkB signaling pathway (AID 1159509; active = well fitted curve in the direction sought with a large enough effect in the signal ratio in the repeat runs, not every such curve was filed as active; the % refers to the signal ratio; note: series mostly up to about 61 µM). An outline of the steps:
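ME-180 NFkB-bla, 2,000 cells/well, overnight plating; cpd pinned in DMSO, 5 h 37 C; B/G FRET substrate 1.5 h RT; ex 405, em 460/530 nm.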

Assay [4] in a line: qHTS assay to identify small molecule agonists of the NFkB signaling pathway - cell viability counter screen (AID 1159515; calls by dose curve; note: series mostly up to about 61 µM; nearly all actives have a fitted effect of over 55% in size). A digest of the protocol: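 5 hr compound treatment of NFkB-bla ME-180 cells (2,000/well, seeded overnight beforehand), followed by reporter substrate for 1.5 hr. CellTiter-Glo added afterward; luminescence after 30 min RT.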
A short description of assay [5]: qHTS assay to identify small molecule agonists of the endoplasmic reticulum stress response signaling pathway (AID 1159516; active = well fitted activation curve with a large enough effect in the signal ratio in the repeat runs, not every such curve was filed as active; the % refers to the signal ratio). An outline of the steps: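 Reporter HeLa cells (ESRE-beta-lactamase) underwent 5 hr compound incubation at 37 C and 5% CO2 in quantitative HTS format. Detection followed 2 hr of FRET substrate loading at room temperature.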
The nature of assay [6]: qHTS assay to identify small molecule agonists of the endoplasmic reticulum stress response signaling pathway - cell viability counter screen (AID 1159517; calls by dose curve;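 note: HeLa cells carrying an ER stress response element beta-lactamase reporter; series mostly up to about 61 µM; nearly all actives have a fitted effect of over 50% in size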). A digest of the protocol:
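ESRE-bla HeLa cells, 1,500 per well, seeded overnight then treated with compounds for 5 hr at 37 C. After the beta-lactamase read, viability in the same wells is measured by CellTiter-Glo luminescence after 30 min at room temperature.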

Assay [7] can be described thus: qHTS assay to identify small molecule antagonists of the retinoid-related orphan receptor gamma (ROR-gamma) signaling pathway - cell viability counter screen (AID 1159520). Note: nearly all actives have a fitted effect of over 50% in size. An outline of the steps:
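Tet-on ROR gamma CHO cells were given compounds for 2 hr, then doxycycline hyclate at 1 uM final, and incubated 16 hr at 37 C. Viability was measured as ATP content by CellTiter-Glo luminescence.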

Assay [8] can be described thus: qHTS assay to identify small molecule agonists of the AP-1 signaling pathway - cell viability counter screen (AID 1159525; calls by dose curve; note: nearly all actives have a fitted effect of over 55% in size). An outline of the steps:
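AP-1-bla ME-180 cells in Opti-MEM with 0.5% dialyzed FBS, compound exposure 5 h at 37 C in 15-point titration. Viability read in the same wells as ATP content by CellTiter-Glo luminescence, normalised to tetra-n-octylammonium bromide and DMSO controls.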

Assay [9] can be described thus: qHTS assay to identify small molecule agonists of the AP-1 signaling pathway (AID 1159526; calls by dose curve).
In assay [10] the target is Retinoic acid receptor RXR-alpha (Homo sapiens) (UniProt P19793). Nature of the assay: qHTS assay to identify small molecule agonists of the RXR signaling pathway (AID 1159527; calls by dose curve; note: nearly all actives have a fitted effect of over 35% in size). A digest of the protocol: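 Using 9-cis retinoic acid as the reference agonist, chemicals were tested in HEK 293T cells […] for 16 hr; substrate loading lasted 2 hr at room temperature.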
Retinoic acid receptor RXR-alpha (Homo sapiens), sequence (P19793 whole entry, looked up): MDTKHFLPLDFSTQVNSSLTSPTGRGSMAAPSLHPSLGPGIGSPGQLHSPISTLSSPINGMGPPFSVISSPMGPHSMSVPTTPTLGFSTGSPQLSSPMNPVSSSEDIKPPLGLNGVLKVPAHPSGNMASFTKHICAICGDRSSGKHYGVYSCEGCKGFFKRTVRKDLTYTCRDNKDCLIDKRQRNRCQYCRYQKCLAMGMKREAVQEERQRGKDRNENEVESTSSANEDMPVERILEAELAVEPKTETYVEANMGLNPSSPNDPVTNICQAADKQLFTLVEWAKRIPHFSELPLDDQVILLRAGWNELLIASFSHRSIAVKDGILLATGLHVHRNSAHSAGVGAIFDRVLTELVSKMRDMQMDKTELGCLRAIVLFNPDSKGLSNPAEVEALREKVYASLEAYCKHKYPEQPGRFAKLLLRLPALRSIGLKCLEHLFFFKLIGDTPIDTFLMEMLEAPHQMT

Assay [11] is described as follows: qHTS assay to identify small molecule agonists of the RXR signaling pathway - cell viability counter screen (AID 1159529). An outline of the steps: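 Compounds dissolved in DMSO were pinned onto HEK 293T cells carrying a beta-lactamase reporter under RXR-alpha control and incubated 16 hr. Cytotoxicity was then quantified by CellTiter-Glo luminescence.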
A short description of assay [12]: qHTS assay to identify small molecule antagonists of the retinoid acid receptor (RAR) signaling pathway - cell viability counter screen (AID 1159551). Note: nearly all actives have a fitted effect of over 35% in size. An outline of the steps:
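Seed C3RL4 cells; next day add compound, then retinol to 1 uM final; incubate 6 h at 37 C; add CellTiter-Glo; read luminescence after 30 min at RT.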

The target of assay [13] is Nuclear receptor ROR-gamma (Homo sapiens) (UniProt P51449). Nature of the assay: qHTS assay to identify small molecule antagonists of the retinoid-related orphan receptor gamma (ROR-gamma) signaling pathway (AID 1159521; note: nearly all actives have a fitted effect of over 50% in size; note: potency is the fitted concentration of half-maximal effect). A digest of the protocol: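 Test compounds were applied to Tet-on RORγ CHO cells 2 h ahead of doxycycline hyclate (1 uM final). Luciferase reporter activity was quantified by luminescence after 16 h at 37 C and 5% CO2.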

Assay [14] in a line: qHTS assay to identify small molecule antagonists of the retinoic acid receptor (RAR) signaling pathway (AID 1159552; note: nearly all actives have a fitted effect of over 50% in size). An outline of the steps:
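Test chemicals and DMSO controls were pin-transferred onto C3RL4 cells a day after seeding; retinol (1 uM final) followed at once. Luminescent reporter output was quantified after 6 hr of co-incubation and 30 min with detection reagent.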

A short description of assay [15]: qHTS assay to identify small molecule agonists of the retinoic acid receptor (RAR) signaling pathway (AID 1159553). A digest of the protocol: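 Activation of retinol signaling was monitored via a RARE luciferase reporter in C3RL4 cells. After 6 hr compound treatment at 37 C, detection reagent was added for 30 min at room temperature before luminescence reading.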

A short description of assay [16]: qHTS assay to identify small molecule antagonists of the estrogen related receptor (ERR) signaling pathway - cell viability counter screen (AID 1224818).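 Note: series mostly up to about 46 µM; viability measured after 17.5 h of compound exposure.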 An outline of the steps: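 In the same ERR cell assay, compound-treated wells (17.5 h, 37 C) were multiplexed with a fluorogenic viability reagent, CellTiter-Fluor, read after 30 min to flag cytotoxic substances.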

The nature of assay [17]: qHTS assay to identify small molecule antagonists of the estrogen related receptor signaling pathway with the pleiotropic PPARgamma coactivator (PGC) cell viability counter screen (AID 1224822; note: series mostly up to about 46 µM). An outline of the steps: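 Compounds in DMSO, with positive and negative controls, were applied to PGC/ERR cells (2,000/well) and left 17.5 h at 37 C before CellTiter-Fluor detection.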

Results filed as inconclusive are left out. Some structures have more than one record in an assay (separate samples or runs), and their calls can disagree. The source made the active and inactive calls. Unless noted, calls come from the whole dose curve; as a rule, active = well fitted curve in the direction sought with a large enough effect in the repeat runs; inconclusive = weak or mixed curves; inactive = no such curve, though single readings can be large; an effect the other way counts as inactive or inconclusive.

As to `COCC(C)O` (stereo unspecified), the Potency entry in [1], in assay [2], in [6], in [7], in assay [8] and in assay [9] was “inactive” each time. Besides, the Potency entry in assay [10], in [11] and in assay [12] was “inactive” throughout. Besides, the outcome in [3], in [4] and in [5] was inactive.

Consider `O=[N+]([O-])C(CO)(CO)CO`, for which the Potency entry in assay [1], in [2], in [6], in assay [13], in assay [8] and in assay [9] was “inactive” throughout. Besides, the Potency entry in assay [10], in [11], in assay [12], in assay [14] and in assay [15] was “inactive” throughout. Moreover, the outcome in assay [3], in [4] and in assay [5] was inactive.

For `Cc1cc(NS(=O)(=O)c2ccc(N)cc2)no1`, the Potency result in assay [1], in [2], in assay [6], in assay [7], in assay [8] and in assay [9] was “inactive” each time. For the same compound, the Potency entry in [11], in assay [12] and in assay [15] was “inactive” in each case. The outcome in [3], in assay [4] and in assay [5] was inactive.

Consider `c1ccc2ccccc2c1`, for which the Potency entry in [1], in [2], in assay [6], in [7], in [8] and in assay [9] was “inactive” throughout. In addition, the Potency entry in assay [11], in assay [12], in assay [14] and in assay [15] was “inactive” in each case. Also, the result in assay [3], in assay [4] and in assay [5] was inactive.

Take `CC(C)NCC(O)COc1cccc2ccccc12` (stereo unspecified): the Potency entry in [1], in [2], in assay [6], in assay [7], in [8] and in [10] was “inactive” in each case. The Potency result in [11], in [12], in [14] and in assay [15] was “inactive” throughout. The compound was classed as inactive in assay [3], in assay [4], in assay [5], in assay [16] and in [17].

On to `O=C(c1cc(O)c(O)c(O)c1)c1ccc(O)c(O)c1O`, for which the Potency result in [1], in assay [2], in assay [6], in [8], in assay [9] and in assay [10] was “inactive” each time. Besides, the Potency result in assay [11], in assay [12], in assay [14] and in assay [15] was “inactive” in each case. The call in assay [3], in assay [4] and in [5] was inactive. Moreover, the Potency in assay [13] is 21.7 µM (active) and inactive.

On to `Cc1ccc(C)c(C)c1`, for which the Potency result in [1], in assay [2], in assay [6], in assay [7], in assay [8] and in assay [9] was “inactive” each time. Moreover, the Potency entry in [10], in assay [11], in [12], in assay [14] and in assay [15] was “inactive” each time. Besides, the result in assay [3], in [4] and in [5] was inactive.

With `C=C1C2CCC(C2)C1(C)C` (stereo unspecified), the Potency entry in [1], in [2], in assay [6], in assay [7], in [8] and in assay [9] was “inactive” each time. For the same compound, the Potency result in assay [10], in [11], in assay [12], in assay [14] and in assay [15] was “inactive” in each case. Besides, the call in [3], in [4] and in [5] was inactive.

Turning to `O=C(Cl)c1c(Cl)c(Cl)c(C(=O)Cl)c(Cl)c1Cl`, the Potency entry in assay [1], in assay [2], in assay [6], in assay [7], in assay [8] and in assay [9] was “inactive” in each case. The Potency result in assay [10], in assay [11], in assay [12], in assay [14] and in assay [15] was “inactive” throughout. Besides, the call in assay [3], in assay [4] and in assay [5] was inactive.

With `CCCCCCC(C)(C)S`, the Potency entry in assay [1], in [2], in [6], in [13], in assay [8] and in [9] was “inactive” throughout. The Potency entry in [10], in assay [11], in [12], in [14] and in [15] was “inactive” throughout. Moreover, the result in [3], in [4] and in [5] was inactive.
